# DUSP3 inh: inhibitors of human VHR1 phosphatase (DUSP3) | AID 1654 | recombinant VHR phosphatase, pNPP absorbance | hit rate 0.52% among 290,000 | inhibition, % at 13.3 µM; in the data active = inhibition above about 50%
# Target sequence (P51452 whole entry, looked up): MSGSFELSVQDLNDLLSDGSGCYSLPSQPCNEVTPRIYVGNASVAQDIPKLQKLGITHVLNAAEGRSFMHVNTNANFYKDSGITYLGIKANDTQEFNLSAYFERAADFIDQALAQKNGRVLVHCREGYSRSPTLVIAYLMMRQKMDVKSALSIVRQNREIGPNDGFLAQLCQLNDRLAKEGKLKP
# PrPC surface inh: cell surface PrPC inhibition, primary TR-FRET screen. inhibition, % at 13.8 µM. hit rate 0.43% among 370,000. AID 720596. TR-FRET read-out. P04156; in the data active = inhibition above about 24%
# SARS 3CLpro inh: SARS-CoV 3CLpro protease inhibition. recombinant SARS-CoV 3CLpro, quenched FRET peptide cleavage. inhibition, % at 6 µM. hit rate 0.14% among 290,000; in the data active = inhibition above about 12%
# Mtb hypoxia rep: Mtb hypoxia fluorescent reporter inhibition; fluorescence inhibition, % (test concentration not listed); M. tuberculosis hypoxia-regulated fluorescent reporter, fluorescence; hit rate 0.1% among 300,000; AID 1159583; in the data active = fluorescence inhibition mostly above about 23%, no sharp cut-off; inactive = mostly below about 17%
# PrP UTR inh: suppresses PrP 5' UTR mRNA reporter expression; cell-based PrP 5' UTR mRNA reporter, plate reader; inhibition, % (test concentration not listed); hit rate 0.35% among 340,000; AID 488862; in the data active = inhibition above about 52%
# MazF activator: increases E. coli MazEF RNase cleavage of RNA | AID 504720 | activation, % at 20 µM | hit rate 0.32% among 350,000 | FAM/BHQ RNA-DNA oligo cleavage fluorescence, 5 h | P0AE70; in the data active = activation above about 50%
# Target sequence (P0AE70 whole entry, looked up): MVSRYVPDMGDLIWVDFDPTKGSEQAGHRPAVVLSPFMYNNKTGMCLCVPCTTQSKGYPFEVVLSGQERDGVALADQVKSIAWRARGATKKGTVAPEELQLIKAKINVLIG
# A number is an active result; n = inactive; x = no result shown; + = active, no number; ! = not active in a repeat. Only some compounds are listed: those with a hit (about 1.5% of all), similar ones and a draw of the others.
SMILES,DUSP3 inh,PrPC surface inh,SARS 3CLpro inh,Mtb hypoxia rep,PrP UTR inh,MazF activator
Nc1ccc(S(=O)(=O)Nc2cnc3ccccc3n2)cc1,n,n,n,x,n,n
Cc1[nH]n(-c2ccccc2)c(=O)c1N=Nc1c(Cl)cccc1Cl,59,x,n,n,n,n
COC(=O)c1cn(-c2ccccc2)nc1-c1ccc(OC)cc1,n,n,n,n,n,n
CC(=NN=Cc1ccccc1)c1nnn(-c2nonc2N)c1C,x,x,x,n,x,x
Cc1ccc(C(C)(C)C)cc1S(=O)(=O)Nc1nc2ccccc2nc1Cl,n,27,n,n,n,n
COc1cc(C2=NC(CO)(CO)CO2)cc(OC)c1OC,58,n,n,n,n,n
O=c1[nH]c(C2CCN(S(=O)(=O)c3ccc(S(=O)(=O)NC4CC4)cc3)CC2)nc2c1nnn2Cc1ccccc1,n,n,n,n,n,n
CS(=O)(=O)N(CC(=O)NCC1CCCO1)c1cccc([N+](=O)[O-])c1 (stereo unspecified),56,n,n,n,n,n
CC(=O)n1c(C=Nc2ccc(Cl)cc2)c(O)c2ccccc21,n,n,n,n,n,+
Cc1cc(/C=C2\C(=O)NC(=O)N(Cc3ccccc3Cl)C2=O)c(C)n1-c1ccc(C(=O)O)cc1,n,n,n,n,n,59
Cc1ccc2nc3cc([N+](=O)[O-])cc([N+](=O)[O-])c3cc2c1,n,n,n,n,n,354
O=C(NNC(=O)c1cccnc1)c1ccncc1,n,n,n,n,n,n
COc1ccc(C=NOCC(=O)N(Cc2ccccc2)c2ccccc2C(=O)O)cc1,x,x,x,n,x,x
Cc1nc(N2CCc3ccccc3C2)[nH]c(=O)c1Cc1ccccc1,n,n,n,x,n,n
Cc1cc(C(F)(F)F)c(C#N)c(SCC(=O)Nc2nc3ccccc3s2)n1,n,n,n,n,n,n
CN1OC[C@@H]2CN(C(=O)C(C)(C)C)[C@H](c3cccc(Br)c3)C[C@@H]21,x,n,x,x,n,53
COc1ccccc1NC(=O)Nc1nnc(CC(=O)Nc2ccccc2)s1,n,n,n,n,x,x
O=C(CS(=O)c1ccc(C(F)(F)F)cc1[N+](=O)[O-])Oc1ccc(Cl)cc1 (stereo unspecified),51.2,n,n,n,n,n
COc1ccc(C=NNC(=O)c2ccc(CSc3nc(C)cc(C)n3)cc2)c(OC)c1OC,x,x,x,n,x,x
COc1ccc(C2C3C(=O)N(C(C)(C)C)C(=O)C3[C@]3(Cc4ccc(Cl)cc4)C(=O)N(c4ccc(Br)cc4)C(=O)N23)cc1 (stereo partly specified),x,x,x,n,x,x
COc1ccc(NC(=O)c2cc3ccccc3oc2=NNS(=O)(=O)c2ccc(C)cc2)cc1,x,x,x,n,x,x
CCCCN(C(=O)c1oc2ccc(OCC)cc2c1C)c1c(N)n(CCCC)c(=O)[nH]c1=O,x,n,x,x,n,n
CSc1ccc(C(=O)C2CCCN(C(=O)CCc3cnn(C)c3)C2)cc1 (stereo unspecified),50,n,n,n,n,n
O=c1[nH]c(C2CCN(S(=O)(=O)c3ccc(S(=O)(=O)NC4CC4)cc3)CC2)nc2c1nnn2Cc1ccc(F)cc1,59,n,n,n,n,n
Cc1nnc(NC(=O)CSc2ccc(-c3ccccn3)nn2)s1,n,x,n,68,x,x
SMILES,DUSP3 inh,PrPC surface inh,SARS 3CLpro inh,Mtb hypoxia rep,PrP UTR inh,MazF activator
C=CCOc1cccc(C2C(C(=O)c3ccc(C)o3)=C(O)C(=O)N2c2nccs2)c1 (stereo unspecified),n,n,n,x,n,+
CSc1ccccc1C(=O)NCCCn1ccnc1,53.9,n,n,n,n,n
CCn1c(SCC(=O)N2c3ccccc3CCc3ccccc32)nnc1-c1ccc(OC)cc1,55.4,x,n,n,n,n
CSc1nsc(NN=Cc2ccc3c(c2)OCO3)c1C#N,x,x,x,n,x,x
CCN(CC)c1ccc(C(=O)O)cc1,n,n,n,n,n,n
CC(C)(C)OC(=O)C(C)(C)ON=C(C(=O)O)c1csc(N)n1,x,x,x,n,x,x
CC(C)(O)C(=O)N=Nc1c(O)[nH]c2ccccc12,n,n,n,n,n,n
Cc1cc(Nc2cccc(F)c2)n2c(n1)nc1ccccc12,n,n,n,n,n,57
Cc1cccc(OCCC(=O)Nc2ccc(C)c(S(=O)(=O)N3CCCCC3)c2)c1,51,n,n,x,n,n
CCOc1ccc(C2CC=C(C(=O)O)C(c3ccc(Cl)cc3)N2S(=O)(=O)c2ccc(C)cc2)cc1 (stereo unspecified),x,x,x,n,x,x
CCn1c(O)c(N=Nc2ccc3ccccc3n2)c2ccccc21,n,n,n,n,n,n
CC1=C([N+](=O)[O-])C(c2ccc(Cl)cc2)NC(=O)N1 (stereo unspecified),59,n,n,n,n,n
CCCCCOc1ccc(C=c2sc3nc(=O)c(-c4ccccc4)nn3c2=O)cc1OC,x,x,x,n,x,x
CCCCn1c(O)c(N=Nc2ccccc2O)c2ccccc21,x,n,x,n,n,101
COC(=O)C1=C(C(=O)OC)[C@]2(C3CCCCNC(Cc4ccccc4)C(=O)N3Cc3ccccc3)C=CC1O2 (stereo partly specified),x,x,x,n,x,x
Cc1noc(C)c1NC(=O)Nc1ccc2c(c1)C(=O)N(C(C)CO)CC(C)C(CN(C)C(=O)NC(C)C)O2 (stereo unspecified),x,x,x,n,x,x
CCOC(=O)CSc1nc2cc(OC)ccc2cc1C#N,n,n,n,n,n,120
O=c1c(-c2cc3ccccc3o2)[n+]([O-])c2ccccc2n1OCc1ccccn1,n,n,n,n,n,119
COc1cccc(-c2cc(C(=O)N3CCc4ccccc4C3)[nH]n2)c1,n,n,n,x,n,93
COc1ccccc1NC(=O)Nc1nnc(CC(=O)Nc2ccccc2C)s1,n,n,n,n,76,n
CCOC(=O)[C@H]1[C@H]2COc3ccccc3[C@@H]2N2C(=O)CN(Cc3ccc(C)cc3)C(=O)[C@@]12C,x,n,x,x,n,542
COc1ccccc1NS(=O)(=O)c1cc(NC(=NS(=O)(=O)c2ccccc2)c2ccc(F)cc2)ccc1Cl,x,x,x,n,x,x
COc1ccc(CN(CC(=O)NCc2ccc(F)cc2)C(=O)CCC(=O)Nc2cc(C)ccn2)cc1,n,n,n,n,n,n
CCOC(=O)[C@]12Cc3c(cc(OC)c(OC)c3OC)[C@H]1N(C1CCCCC1)C(=O)c1ccccc12,x,32,x,x,x,x
CCC(C)C1CN=C(N)N1CC1CCCCC1 (stereo unspecified),x,x,x,n,x,x
SMILES,DUSP3 inh,PrPC surface inh,SARS 3CLpro inh,Mtb hypoxia rep,PrP UTR inh,MazF activator
CCOC(=O)[C@]12Cc3cc(C)ccc3[C@H]1N(C1CCCCC1)C(=O)c1ccccc12,x,38,x,x,x,x
Cc1ccc([C@@H]2C[C@H]3[C@@H](CN2S(=O)(=O)c2ccc(C)cc2)C(=O)C[C@@H](c2ccccc2)N3S(=O)(=O)c2ccc(C)cc2)cc1,x,n,x,x,x,n
CN1\C(=C/C=C/C=C/C=[N+](C)C)C(C)(C)c2ccccc21,n,n,n,n,n,477
O=C(c1oc(=O)c2ccccc2c1-c1ccccc1)N1CCOCC1,51,n,n,x,n,n
CCOP(=O)(OCC)/C(C#N)=C/c1cc(OC)ccc1OC,52.4,n,n,n,n,n
CN1/C(=C/C=C(C#N)C#N)C(C)(C)c2ccccc21,n,n,n,n,n,+
Cc1cc(NC(=O)COC(=O)c2ccc(OC(F)(F)F)cc2)no1,x,n,x,n,n,n
O=C(CC(c1ccccc1)c1ccccc1)Nc1ccc(Cl)cn1,n,29,n,x,n,n
CCCCN(C(=O)c1ccco1)c1c(N)n(CCC)c(=O)[nH]c1=O,x,n,x,28,n,n

# Compound activity from PubChem BioAssay.
